{"source": "PubChem BioAssay (Tox21)", "note": "Where “and” joins values, the source holds several entries; their conditions need not be identical. Identical values can stand only once. Inconclusive results are not listed. Where a call stands in place of a potency, no number is given. Some structures have more than one record in an assay (separate samples or runs), and their calls can disagree. Calls of active or inactive are those of the source. Calls follow the shape of the dose curve; as a rule, active = well fitted cell-killing curve with a large enough effect in the repeat runs; inconclusive = weak or mixed curves; inactive = no such curve, though single readings can be large or run the other way. Potency is read from the fitted curve at half-maximal effect.", "data": [{"experiment": "qHTS assay for identifying genotoxic compounds that show differential cytotoxicity against isogenic chicken DT40 cell lines with known DNA damage response pathways - Rad54/Ku70 mutant cell line (AID 743015); also: nearly all actives have a fitted effect of over 60% in size", "conditions": "DT40 Rad54/Ku70 mutant viability, CellTiter-Glo, 40 h; series mostly up to 66.8 µM", "text": "National Center for Advancing Translational Sciences [NCATS]\nNIH Chemical Genomics Center [NCGC]\nU.S. Environmental Protection Agency [EPA]\nNational Institutes of Environmental Health Sciences [NIEHS]\nNational Toxicology Program [NTP]\nU.S. Food and Drug Administration [FDA]\nDNA repair pathways play a critical role in cellular homeostasis by repairing DNA damage induced by endogenous processes and xenobiotics. Isogenic chicken DT40 cell lines deficient in different DNA repair pathways can be used to identify genotoxic compounds and aid in characterizing the nature of the DNA damage induced. Two DNA repair-deficient cell lines with disrupted genes, Rad54/Ku70 or Rev3, were used to screen the Tox21 10K compound library. Possible genotoxicity was based on the presence of a significant increase in cytotoxicity in one or more of the DNA repair-deficient cell lines compared to that observed in the parental DNA repair-proficient cell line. CellTiter Glo viability assay (Promega, Madison, WI) was used to measure cell viability in these cells after compound treatment. This assay includes the data from the Rad54/Ku70 mutant cell line.\nTox21 Assay Protocol Summary:\n300 DT40 mutant cells in 5 uL/well were dispensed into white, solid-bottom 1536-well plates using a Multidrop Combi (ThermoFisher Scientific, Waltham, MA) dispenser. After the assay plates were incubated at 37 C/5% CO2 for approximately 0.5 hour, 23 nL of compounds dissolved in DMSO, positive controls or DMSO only was transferred into the assay plate by a pintool work station (Kalypsys, San Diego, CA). The assay plates were incubated at 37 C/5% CO2 for 40 hours. After 5 uL per well of CellTiter-Glo reagent was added into each well of the assay plates, the plates were incubated for 30 min at room temperature and the luminescence intensity of the plates was measured using a ViewLux (PerkinElmer, Shelton, CT) plate reader.", "values": [{"smiles": "C=CC(Cl)CCl", "note": "(stereo not given)", "Potency": "inactive"}, {"smiles": "CCOP(=S)(OCC)OP(=S)(OCC)OCC", "Potency": "inactive"}, {"smiles": "Nc1ccc([N+](=O)[O-])cc1N", "Potency": "13.7 µM (active) and 19.3 µM (active)"}, {"smiles": "CN(C)c1nc(=O)n(C2CCCCC2)c(=O)n1C", "Potency": "inactive"}, {"smiles": "N#Cc1nn(-c2c(Cl)cc(C(F)(F)F)cc2Cl)c(N)c1S(=O)C(F)(F)F", "note": "(stereo not given)", "Potency": "9.44 µM (active) and 1.94 µM (active)"}, {"smiles": "Cl", "Potency": "inactive"}, {"smiles": "C[N+](C)(C)CC(=O)O", "Potency": "inactive"}, {"smiles": "CC(C)COC(=O)c1ccccc1C(=O)OCC(C)C", "Potency": "48.6 µM (active)"}, {"smiles": "COP(=S)(OC)SCn1nnc2ccccc2c1=O", "Potency": "60 µM (active) and 61.1 µM (active)"}, {"smiles": "CCOP(=O)(OCC)OCC", "Potency": "inactive"}, {"smiles": "CCC/C=N/O", "Potency": "inactive"}, {"smiles": "COC(=O)Nc1nc2ccccc2[nH]1", "Potency": "6.86 µM (active) and 7.7 µM (active)"}, {"smiles": "CCOC(=O)c1ccccc1N", "Potency": "inactive"}, {"smiles": "Cc1ccc(N=CN(C)C=Nc2ccc(C)cc2C)c(C)c1", "Potency": "inactive and 30.6 µM (active)"}, {"smiles": "CN(C)P(=O)(N(C)C)N(C)C", "Potency": "inactive"}, {"smiles": "Oc1ccc(Cl)cc1Cc1ccccc1", "Potency": "29.8 µM (active) and 48.6 µM (active) and 16.5 µM (active)"}, {"smiles": "COP(=O)(NC(C)=O)SC", "note": "(stereo not given)", "Potency": "inactive and 30.6 µM (active)"}, {"smiles": "O=NN1CCOCC1", "Potency": "inactive"}, {"smiles": "Cc1cccc(N=Nc2ccc(N(C)C)cc2)c1", "Potency": "inactive and 27.3 µM (active)"}, {"smiles": "ClCC(Cl)CCl", "Potency": "inactive"}, {"smiles": "N#CC(c1ccccc1)c1ccccc1", "Potency": "inactive"}, {"smiles": "Clc1ccccc1-c1nnc(-c2ccccc2Cl)nn1", "Potency": "inactive"}, {"smiles": "CC(C)(C#N)N=NC(C)(C)C#N", "Potency": "inactive"}, {"smiles": "N#CCCCCC#N", "Potency": "inactive"}, {"smiles": "NN=C(N)N", "Potency": "inactive"}, {"smiles": "COc1ccc(CO)cc1", "Potency": "inactive"}, {"smiles": "N#Cc1c(Cl)c(Cl)c(Cl)c(C#N)c1Cl", "Potency": "268 nM (active) and 154 nM (active)"}, {"smiles": "Brc1ccc(Br)cc1", "Potency": "inactive"}, {"smiles": "CNC(=O)Oc1cccc2c1OC(C)(C)C2", "Potency": "inactive"}, {"smiles": "CCCCCCCCCCCCCl", "Potency": "inactive"}, {"smiles": "c1ccc(C2CO2)cc1", "note": "(stereo not given)", "Potency": "inactive"}, {"smiles": "ClC(Cl)(Cl)Br", "Potency": "inactive"}, {"smiles": "OCCOCCO", "Potency": "inactive"}, {"smiles": "CC1(C)Cc2cccc(O)c2O1", "Potency": "inactive"}, {"smiles": "COc1ccc(C=O)cc1OC", "Potency": "inactive"}, {"smiles": "O=[N+]([O-])/N=C1\\NCCN1Cc1ccc(Cl)nc1", "Potency": "inactive and 5.31 µM (active)"}, {"smiles": "CCOP(=S)(OCC)SCSC(C)(C)C", "Potency": "inactive"}, {"smiles": "C[N+](C)(C)C", "Potency": "inactive"}, {"smiles": "NC(=O)CN1CCCC1=O", "Potency": "inactive"}, {"smiles": "Clc1cccc(C(Cl)(Cl)Cl)n1", "Potency": "inactive"}]}]}
